These results are taken from PubChem BioAssay (Tox21).

Values joined by “and” are separate entries in the source; they are usually repeats but may differ in a detail not shown here. Equal values may be shown once. Results filed as inconclusive are left out. Where a structure was tested more than once in an assay, its records may differ in their call. Active and inactive are the calls of the source. Unless noted, calls come from the whole dose curve.

A short description of assay [1]: Nuclear factor erythroid 2-related factor 2/antioxidant responsive element (Nrf2/ARE) small molecule agonists: qHTS cell viability counter screen in human keratinocytes (AID 1919968; active = well fitted curve in the direction sought with a large enough effect in the repeat runs; an effect the other way counts as inactive or inconclusive; note: nearly all actives have a fitted effect of over 55% in size; note: potency is the fitted concentration of half-maximal effect). The method in brief: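 Cytotoxicity was multiplexed with the Nrf2/ARE luciferase assay in the same wells. Stably transfected HaCaT keratinocytes were treated with test compounds for 23 h at 37 C. Cell viability was then measured by CellTiter-Fluor fluorescence.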
On the technique in general: Quantitative high-throughput screening tests each substance at several concentrations.

Assay [2] is described as follows: Nuclear factor erythroid 2-related factor 2/antioxidant responsive element (Nrf2/ARE) small molecule agonists: luciferase reporter gene qHTS assay in human keratinocytes (AID 1919969). Note: nearly all actives have a fitted effect of over 35% in size. Note: potency is the fitted concentration of half-maximal effect. A general note: In a reporter assay the amount or activity of a reporter protein is the signal.
Assay [3] concerns the target Gonadotropin-releasing hormone receptor (Homo sapiens) (UniProt P30968). As to the kind of experiment: Human gonadotropin-releasing hormone receptor (GnRHR) small molecule agonists, calcium flux assay in GnRHR-HEK293 cells (AID 1920063). Note: nearly all actives have a fitted effect of over 35% in size. The method in brief: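 Agonist activity was measured as intracellular calcium flux in HEK293 cells engineered to stably express human GnRHR. After dye loading for 1 hour at 37 C, compounds in DMSO were added and fluorescence was followed for 3 minutes.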
In general terms: A change in cytosolic calcium serves as a functional read-out for many receptors and channels.

The target of assay [4] is KiSS-1 receptor (Homo sapiens) (UniProt Q969F8). Description: Human kisspeptin (KISS1R) small molecule agonists, calcium flux assay in KISS1R-HEK293 cells (AID 1920064; active = well fitted curve in the direction sought with a large enough effect in the repeat runs; an effect the other way counts as inactive or inconclusive). The method in brief: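 Agonist activity is monitored as intracellular calcium rise in engineered HEK293 cells carrying human KISS1R. Cells are dye-loaded for 1 h at 37 C before compound addition, and fluorescence is recorded for 3 min.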

Assay [5] can be described thus: G protein-coupled receptor (GPCR) small molecule agonists, calcium flux assay: HEK293 wild type cell line counter screen (AID 1920065). The method in brief: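 Seed cells, incubate 18 h (37 C, 5% CO2); add calcium dye, 1 h at 37 C; pin-transfer compounds, ATP control or DMSO; read fluorescence 480/540 nm each second for 3 min.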
The nature of assay [6]: p53 small molecule agonists, cell-based qHTS assay with rat liver microsomes (AID 1963578). The method in brief:
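Fluorescence from a beta-lactamase reporter under a p53 response element was measured after cells had been incubated 16 h at 37 C with test compound and rat liver microsomes plus NADPH (0.5 mg/mL final each).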

A short description of assay [7]: p53 small molecule agonists, cell-based qHTS assay with human liver microsomes: qHTS cell viability counter screen (AID 1963579). Note: nearly all actives have a fitted effect of over 45% in size. In a few lines: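 Seed p53RE-bla cells at 4,000 per well; incubate 5 h at 37 C; add compound, human liver microsomes and NADPH; incubate 16 h at 37 C; add CellTiter-Glo; after 30 min at room temperature, read luminescence.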
A short description of assay [8]: p53 small molecule agonists, cell-based qHTS assay with rat liver microsomes: qHTS cell viability counter screen (AID 1963580). Note: nearly all actives have a fitted effect of over 45% in size. The method in brief: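 Counter screen for cytotoxicity under metabolic activation: rat liver microsomes and NADPH, 0.5 mg/mL final each, added with compounds to p53RE-bla HCT-116 cells; 16 h at 37 C, then ATP luminescence read.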
Assay [9] in a line: p53 small molecule agonists, cell-based qHTS assay: qHTS cell viability counter screen (AID 1963581). Note: nearly all actives have a fitted effect of over 45% in size. The method in brief:
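Viability was counter-screened in parallel with the p53 agonist reporter by measuring intracellular ATP luminescence in the same HCT-116 p53RE-bla wells after 16 h compound treatment at 37 C.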

Assay [10] in a line: p53 small molecule agonists, cell-based qHTS assay (AID 1963582; active = well fitted activation curve with a large enough effect in the signal ratio in the repeat runs, not every such curve was filed as active; the % refers to the signal ratio). In a few lines: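 Cells carrying a p53-responsive bla reporter are treated with test compounds for 16 h at 37 C; beta-lactamase activity is then detected with LiveBLAzer B/G FRET substrate after 2 h at room temperature.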
The target of assay [11] is 5-hydroxytryptamine receptor 2A (Homo sapiens) (UniProt P28223). Description: 5-hydroxytryptamine receptor 2A (HTR2A) small molecule antagonists, cell-based qHTS assay (AID 1963586). Note: nearly all actives have a fitted effect of over 45% in size. The method in brief: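 CHO cells stably expressing human HTR2A were plated for 18 h at 37 C, then loaded with calcium dye for 1 h. Compounds were preincubated 5 min at room temperature before DOI (4 nM solution) was added. Kinetic fluorescence was read for 3 min.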

Assay [12] shares this target. As to the kind of experiment: 5-hydroxytryptamine receptor 2A (HTR2A) small molecule agonists, cell-based qHTS assay (AID 1963587). Note: nearly all actives have a fitted effect of over 30% in size. Note: potency is the fitted concentration of half-maximal effect. The method in brief: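 HTR2A-CHO cells, plated 18 h at 37 C/5% CO2, dye-loaded 1 h at 37 C; compounds in DMSO added by pin tool (agonist mode). Intracellular calcium flux read as kinetic fluorescence on FDSS over 2 min at 1 s intervals.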

Assay [13] addresses Muscarinic acetylcholine receptor M1 (Homo sapiens) (UniProt P11229). As to the kind of experiment: Cholinergic receptor muscarinic 1 (CHRM1) small molecule antagonists, cell-based qHTS assay (AID 1963588). Note: nearly all actives have a fitted effect of over 40% in size. The method in brief: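 Compounds were tested at 15 concentrations in three independent runs. Dye-loaded CHRM1-CHO cells were exposed 5 min at room temperature before stimulation by acetylcholine added at 50nM. Intracellular calcium was read kinetically on FDSS for 3 min.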

For assay [14] the target is unchanged. As to the kind of experiment: Cholinergic receptor muscarinic 1 (CHRM1) small molecule agonists, cell-based qHTS assay (AID 1963589). Note: nearly all actives have a fitted effect of over 35% in size. The method in brief:
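Cells were plated and incubated 18 h at 37 C/5% CO2, loaded with calcium dye for 1 h at 37 C, then treated with compounds in DMSO. Fluorescence was recorded kinetically at 1 sec intervals.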

Assay [15] is described as follows: cAMP Responsive Elements (CRE) small molecule agonists, cell-based qHTS assay (AID 1963590). The method in brief: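 Cells carrying a CRE-driven beta-lactamase reporter (HEK 293T) are seeded, incubated overnight (18 h), and treated with test compounds for 3 h at 37 C; reporter activity is then detected with a FRET substrate after 2 h at room temperature.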
Assay [16] can be described thus: cAMP Responsive Elements (CRE) small molecule antagonists, cell-based qHTS assay (AID 1963591; active = well fitted inhibition curve with a large enough effect in the signal ratio in the repeat runs, not every such curve was filed as active; the % refers to the signal ratio). In a few lines: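 Cells (CRE-bla HEK 293T, DMEM with 10% dialyzed FBS and 25 mM HEPES) are seeded and incubated 18 h. Compounds are added with NKH477 agonist at 0.25 uM final for 3 h, then FRET substrate for 2 h.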
Assay [17] addresses Beta-2 adrenergic receptor (Homo sapiens) (UniProt P07550). As to the kind of experiment: Adrenergic beta2 receptor (ADRB2) small molecule antagonists, cell-based qHTS assay (AID 1963592). Note: series mostly up to about 92 µM; nearly all actives have a fitted effect of over 50% in size. The method in brief: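 Assay format: CHO-ADRB2 cells, 18-20hr seeding at 37C/5% CO2, then compound plus 1nM isoproterenol agonist mix for 0.5hr RT. Homogeneous time-resolved fluorescence cAMP detection after 1hr, expressed as 665/615 nm ratio.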

Assay [18] concerns the target D(2) dopamine receptor (Homo sapiens) (UniProt P14416). Description: Dopamine D2 receptor (DRD2) small molecule antagonists, cell-based qHTS assay (AID 1963595; active = well fitted inhibition curve with a large enough effect in the signal ratio in the repeat runs, with a control signal flat; the % refers to the signal ratio). In a few lines: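 Antagonist mode in DRD2-HEK293 cells: after compound addition with 0.1 mM Ro20-1724, cells received quinpirole (12 nM) and NKH477 (200 nM) for 30 min at room temperature; HTRF cAMP read after 1 h detection.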

The target of assay [19] is Beta-2 adrenergic receptor (Homo sapiens) (UniProt P07550). As to the kind of experiment: Adrenergic beta2 receptor (ADRB2) small molecule agonists, cell-based qHTS assay (AID 1963593).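 Note: CHO cells stably overexpressing human ADRB2.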 In a few lines: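 CHO cells stably over-expressing ADRB2 were plated overnight at 37C, then dosed with compounds plus a stimulation mix containing 100uM IBMX and 25uM Ro-20-1724 for 0.5hr at room temperature. cAMP was measured by HTRF competition, 1hr.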

The target in assay [20] is D(2) dopamine receptor (Homo sapiens) (UniProt P14416). As to the kind of experiment: Dopamine D2 receptor (DRD2) small molecule agonists, cell-based qHTS assay (AID 1963594). Note: nearly all actives have a fitted effect of over 35% in size. The method in brief:
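HEK293 cells stably expressing DRD2 were cultured 24 h at 37 C, then given Ro20-1724 (0.1 mM final) and compounds for 10 min at room temperature. NKH477 (200nM) was then added for 30 min. cAMP was read by HTRF.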

Chain of Beta-2 adrenergic receptor (Homo sapiens) (P07550 whole entry, looked up): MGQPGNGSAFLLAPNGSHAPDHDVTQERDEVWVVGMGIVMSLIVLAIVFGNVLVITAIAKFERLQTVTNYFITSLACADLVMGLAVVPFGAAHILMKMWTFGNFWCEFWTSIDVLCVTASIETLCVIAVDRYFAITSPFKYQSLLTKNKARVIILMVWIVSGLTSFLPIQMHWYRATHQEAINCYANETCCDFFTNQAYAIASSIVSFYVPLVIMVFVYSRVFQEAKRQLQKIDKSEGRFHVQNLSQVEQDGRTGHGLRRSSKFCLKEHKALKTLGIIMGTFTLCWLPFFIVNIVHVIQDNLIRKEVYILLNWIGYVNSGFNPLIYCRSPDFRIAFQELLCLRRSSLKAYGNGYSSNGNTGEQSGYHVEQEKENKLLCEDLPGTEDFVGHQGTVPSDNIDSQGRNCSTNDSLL
Chain of Gonadotropin-releasing hormone receptor (Homo sapiens) (P30968 whole entry, looked up): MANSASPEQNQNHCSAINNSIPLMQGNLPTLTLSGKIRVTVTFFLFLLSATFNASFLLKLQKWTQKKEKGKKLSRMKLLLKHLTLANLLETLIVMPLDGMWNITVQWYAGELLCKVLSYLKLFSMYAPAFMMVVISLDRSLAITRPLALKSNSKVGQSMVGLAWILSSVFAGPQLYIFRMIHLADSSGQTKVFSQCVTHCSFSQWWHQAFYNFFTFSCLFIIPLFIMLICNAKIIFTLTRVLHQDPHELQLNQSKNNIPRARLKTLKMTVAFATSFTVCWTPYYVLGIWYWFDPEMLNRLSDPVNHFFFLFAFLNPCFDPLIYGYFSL
Chain of KiSS-1 receptor (Homo sapiens) (Q969F8 whole entry, looked up): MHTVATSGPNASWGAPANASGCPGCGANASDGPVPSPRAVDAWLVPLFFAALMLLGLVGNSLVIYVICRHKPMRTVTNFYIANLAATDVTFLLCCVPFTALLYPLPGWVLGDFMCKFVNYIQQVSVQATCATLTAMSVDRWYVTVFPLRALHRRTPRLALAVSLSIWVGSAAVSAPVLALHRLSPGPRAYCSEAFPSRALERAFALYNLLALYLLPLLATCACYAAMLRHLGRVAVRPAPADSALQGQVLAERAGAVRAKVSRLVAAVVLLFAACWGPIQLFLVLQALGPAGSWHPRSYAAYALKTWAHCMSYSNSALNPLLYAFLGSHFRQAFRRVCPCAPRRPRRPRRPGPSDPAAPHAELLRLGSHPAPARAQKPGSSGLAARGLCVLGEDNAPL
Chain of 5-hydroxytryptamine receptor 2A (Homo sapiens) (P28223 whole entry, looked up): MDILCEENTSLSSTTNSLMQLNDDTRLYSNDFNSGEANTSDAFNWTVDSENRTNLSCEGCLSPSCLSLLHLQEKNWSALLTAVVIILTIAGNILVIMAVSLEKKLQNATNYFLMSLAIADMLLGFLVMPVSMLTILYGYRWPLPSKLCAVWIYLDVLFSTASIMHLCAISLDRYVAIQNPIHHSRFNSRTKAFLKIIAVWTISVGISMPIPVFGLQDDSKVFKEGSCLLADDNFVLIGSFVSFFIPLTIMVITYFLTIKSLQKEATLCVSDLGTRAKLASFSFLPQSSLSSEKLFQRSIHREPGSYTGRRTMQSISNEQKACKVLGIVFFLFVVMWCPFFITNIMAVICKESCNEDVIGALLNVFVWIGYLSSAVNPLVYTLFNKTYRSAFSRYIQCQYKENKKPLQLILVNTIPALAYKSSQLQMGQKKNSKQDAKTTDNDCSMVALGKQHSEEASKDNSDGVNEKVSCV
Chain of Muscarinic acetylcholine receptor M1 (Homo sapiens) (P11229 whole entry, looked up): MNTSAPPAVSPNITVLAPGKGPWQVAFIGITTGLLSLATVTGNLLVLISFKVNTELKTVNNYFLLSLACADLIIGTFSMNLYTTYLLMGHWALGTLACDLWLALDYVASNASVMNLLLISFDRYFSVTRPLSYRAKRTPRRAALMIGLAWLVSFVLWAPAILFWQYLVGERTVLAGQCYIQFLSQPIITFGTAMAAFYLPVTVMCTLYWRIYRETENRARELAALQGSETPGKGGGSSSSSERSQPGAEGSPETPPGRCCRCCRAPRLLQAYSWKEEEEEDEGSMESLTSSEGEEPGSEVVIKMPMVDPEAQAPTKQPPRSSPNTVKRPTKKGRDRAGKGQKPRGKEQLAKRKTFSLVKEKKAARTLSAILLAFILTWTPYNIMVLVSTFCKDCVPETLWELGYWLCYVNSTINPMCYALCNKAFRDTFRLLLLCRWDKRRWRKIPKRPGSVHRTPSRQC
Chain of D(2) dopamine receptor (Homo sapiens) (P14416 whole entry, looked up): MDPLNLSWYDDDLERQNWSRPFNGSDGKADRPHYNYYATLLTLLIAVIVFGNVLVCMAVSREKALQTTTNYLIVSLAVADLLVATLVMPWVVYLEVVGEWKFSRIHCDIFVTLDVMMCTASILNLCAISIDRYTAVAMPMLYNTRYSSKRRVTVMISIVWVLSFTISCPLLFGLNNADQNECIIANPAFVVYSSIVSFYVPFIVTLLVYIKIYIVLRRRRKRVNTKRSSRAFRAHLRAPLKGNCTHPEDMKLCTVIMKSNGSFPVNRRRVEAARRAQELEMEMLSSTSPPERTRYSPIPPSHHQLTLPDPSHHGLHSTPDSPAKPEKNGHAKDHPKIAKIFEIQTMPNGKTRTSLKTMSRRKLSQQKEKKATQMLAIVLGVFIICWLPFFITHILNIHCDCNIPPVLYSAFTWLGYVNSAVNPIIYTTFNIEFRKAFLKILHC

For `CCC(C)(C)C1CCCCC1OC(C)=O` (centres undefined), the Potency entry in assay [1], in assay [2], in assay [3], in [4], in assay [5] and in assay [6] was “inactive” throughout. For the same molecule, the Potency result in assay [7], in assay [8], in [9], in assay [10], in [11] and in [12] was “inactive” in each case. The Potency entry in assay [13], in assay [14], in [15], in assay [16], in [17] and in [18] was “inactive” each time.

Regarding `CC(C)(C)c1cc(C(C)(C)C)c(O)c(C(C)(C)C)c1`, the Potency entry in assay [1] is “inactive and 48.6 µM (active)”; in [2], 30.6 µM (active); in assay [12] it was 5.49 µM (active). The Potency result in assay [3], in assay [4], in [5], in [6], in [7] and in [8] was “inactive” each time. Further, the Potency entry in [10], in [11], in assay [13], in assay [14], in assay [15] and in assay [16] was “inactive” in each case. In addition, the Potency entry in assay [19], in assay [20] and in [18] was “inactive” throughout.

`S=C(NC1CCCCC1)NC1CCCCC1`: the Potency in assay [1] is 26.8 µM (active) and 24.3 µM (active); in [2] it was 15.1 µM (active). The Potency entry in [3], in assay [4], in assay [5], in [7], in [8] and in assay [9] was “inactive” each time. In addition, the Potency entry in assay [11], in [12], in assay [13], in [14], in assay [15] and in [16] was “inactive” each time. Further, the Potency entry in assay [17] and in assay [19] was “inactive” throughout.

Consider `CC[C@@H]1C[C@H](N(Cc2cc(C(F)(F)F)cc(C(F)(F)F)c2)C(C)=O)c2cc(C(F)(F)F)ccc2N1C(=O)OC(C)C`, for which the Potency result in assay [1], in assay [2], in [3], in assay [4], in [5] and in assay [6] was “inactive” each time. The Potency entry in assay [7], in assay [8], in [9], in assay [10], in assay [11] and in [12] was “inactive” throughout. Moreover, the Potency result in [13], in assay [14], in assay [16], in assay [17], in assay [19] and in [20] was “inactive” each time. For the same molecule, the Potency entry in [18] is “inactive”.

Consider `CCCCC(CC)COP(=O)(OCC(CC)CCCC)OCC(CC)CCCC` (centres undefined), for which the Potency result in assay [1], in assay [2], in assay [3], in assay [4], in [5] and in [6] was “inactive” each time. Also, the Potency result in assay [7], in assay [8], in [9], in assay [11], in assay [12] and in assay [13] was “inactive” each time. In addition, the Potency entry in assay [14], in [15], in assay [16], in [17], in [19] and in assay [20] was “inactive” each time. Besides, in assay [18], the Potency result was “inactive”.

Consider `Clc1cc(Cl)c(Cl)c(Cl)c1Cl`, for which the Potency entry in assay [1], in assay [2], in assay [3], in [4], in assay [5] and in assay [6] was “inactive” each time. Besides, the Potency result in assay [7], in assay [8], in assay [10], in assay [11], in [12] and in assay [13] was “inactive” throughout. The Potency result in assay [14], in assay [15], in assay [16], in assay [19] and in assay [18] was “inactive” in each case.

On to `CC(C)CC(=O)OCc1ccccc1`, for which the Potency result in assay [1], in [2], in [3], in assay [4], in assay [5] and in assay [6] was “inactive” throughout. In addition, the Potency entry in [7], in assay [8], in assay [9], in assay [10], in assay [11] and in assay [12] was “inactive” in each case. The Potency result in [13], in assay [14], in assay [15], in assay [16], in assay [17] and in [20] was “inactive” each time. The Potency entry in [18] is “inactive”.

In the case of `C=C1CC/C=C(\C)CC[C@@H]2[C@@H]1CC2(C)C`, the Potency entry in assay [1], in assay [2], in assay [3], in [4], in [5] and in assay [6] was “inactive” throughout. Moreover, the Potency entry in assay [7], in assay [8], in assay [9], in assay [10], in assay [12] and in [13] was “inactive” in each case. In addition, the Potency result in assay [14], in [15], in assay [16], in [17], in assay [20] and in assay [18] was “inactive” throughout.
